We go through 26 compounds from PubChem BioAssay (EPA / NIEHS).

Experiment [1] can be described thus: ATG_XTT_Cytotoxicity: Cytotoxicity Assessment in the Attagene TRANS-FACTORIAL HepG2 Assay (AID 2283584). The essentials: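 HepG2 cells transiently transfected with GAL4-UAS multiple reporter units, dosed 24 h; cytotoxicity read by XTT as loss of signal versus DMSO baseline.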
Experiment [2] can be described thus: TOX21_p53_BLA_p2_viability: Viability Assessment in the Tox21 HCT-116 p53 Agonism Beta-lactamase Assay, Phase 2 (AID 2283591).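 Further: compound exposure lasted 16 h at 37 °C; actives lower the ATP signal meaning cytotoxicity.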 The essentials:
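HCT116 p53-bla cells, 4000/well, dosed after 5 h plating (217-fold dilution of DMSO stocks) and incubated 16 h at 37C. Viability taken as cellular ATP by CellTiter-Glo luminescence after 30 min RT; signal loss marks cytotoxicity.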

In experiment [3] the target is Cellular tumor antigen p53 (Homo sapiens) (UniProt P04637). Nature of the experiment: TOX21_p53_BLA_p3_ratio: Tox21 HCT-116 p53 Agonism Beta-lactamase Assay, Ratio, Phase 3 (AID 2283596). In a few lines:
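HCT116 p53-bla cells (4000/well) given compound in DMSO (217-fold dilution) after 5 h, incubated 16 h at 37C. CCF4-AM substrate 2 h at room temperature; 460/530 nm emission ratio, gain fitted against DMSO.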

For experiment [4] the target is unchanged. The experiment in a line: TOX21_p53_BLA_p5_ratio: Tox21 HCT-116 p53 Agonism Beta-lactamase Assay, Ratio, Phase 5 (AID 2283599). In a few lines:
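HCT-116 p53-bla cells (4000/well) plated 5 h, dosed with compound (217-fold DMSO dilution) for 16 h at 37 C; CCF4-AM substrate 2 h at room temperature. Activity is the 460/530 nm emission ratio (405 nm excitation), fitted in gain-of-signal direction versus DMSO.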

Experiment [5] in a line: TOX21_p53_BLA_p5_viability: Viability Assessment in the Tox21 HCT-116 p53 Agonism Beta-lactamase Assay, Phase 5 (AID 2283600). In a few lines: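 HCT-116 p53 beta-lactamase reporter cells, 4000/well, were exposed to compound (pin transfer, 217-fold dilution) for 16 hours at 37C. Cellular ATP was read by CellTiter-Glo luminescence after 30 min at room temperature.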
Experiment [6] has as its target Cellular tumor antigen p53 (Homo sapiens) (UniProt P04637). Nature of the experiment: TOX21_p53_BLA_p4_ratio: Tox21 HCT-116 p53 Agonism Beta-lactamase Assay, Ratio, Phase 4 (AID 2283601). In a few lines: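 HCT-116 p53 beta-lactamase reporter cells (4000/well) preincubated 5 h, then compound (217-fold dilution of DMSO stock) for 16 h at 37C. CCF4-AM substrate added 2 h at room temperature; 460/530 nm emission ratio fitted upward versus DMSO.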

Experiment [7] is described as follows: TOX21_p53_BLA_p3_viability: Viability Assessment in the Tox21 HCT-116 p53 Agonism Beta-lactamase Assay, Phase 3 (AID 2283593).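 Further: cells exposed to compound for 16 h before reading.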 The essentials: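 HCT116 cells, 4000/well, dosed 5 h after plating by pin transfer (217-fold dilution from DMSO stock) and incubated 16 h at 37C, 5% CO2. Viability read as ATP luminescence with CellTiter-Glo after 30 min at room temperature.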

A short description of experiment [8]: TOX21_p53_BLA_p4_viability: Viability Assessment in the Tox21 HCT-116 p53 Agonism Beta-lactamase Assay, Phase 4 (AID 2283597).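 Further: hits lower the luminescence signal meaning cytotoxicity.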 In a few lines:
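HCT-116 p53-bla cells, 4000/well, dosed after 5 h attachment and incubated 16 h at 37 °C, 5% CO2. Viability from CellTiter-Glo ATP luminescence after 30 min at room temperature, taken after the beta-lactamase read; loss of signal indicates cytotoxicity.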

Experiment [9] concerns the target Cellular tumor antigen p53 (Homo sapiens) (UniProt P04637). The experiment in a line: TOX21_p53_BLA_p2_ratio: Tox21 HCT-116 p53 Agonism Beta-lactamase Assay, Ratio, Phase 2 (AID 2283592). The essentials:
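HCT-116 cells with p53-responsive beta-lactamase reporter, 4000 cells/well, preincubated 5 h, then compound in DMSO (217-fold dilution) for 16 h at 37C. CCF4-AM substrate 2 h at room temperature; 460/530 nm emission ratio fitted upward versus DMSO.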

Results filed as inconclusive are left out. A structure can be active in one record and inactive in another. Calls of active or inactive are those of the source. How the source made its calls: active means hit-call score of the fitted dose curve at least 0.9, where 1 is the maximum; inconclusive means response in the unintended direction; inactive means score below 0.9.

Sequence of Cellular tumor antigen p53 (Homo sapiens) (P04637 whole entry, looked up): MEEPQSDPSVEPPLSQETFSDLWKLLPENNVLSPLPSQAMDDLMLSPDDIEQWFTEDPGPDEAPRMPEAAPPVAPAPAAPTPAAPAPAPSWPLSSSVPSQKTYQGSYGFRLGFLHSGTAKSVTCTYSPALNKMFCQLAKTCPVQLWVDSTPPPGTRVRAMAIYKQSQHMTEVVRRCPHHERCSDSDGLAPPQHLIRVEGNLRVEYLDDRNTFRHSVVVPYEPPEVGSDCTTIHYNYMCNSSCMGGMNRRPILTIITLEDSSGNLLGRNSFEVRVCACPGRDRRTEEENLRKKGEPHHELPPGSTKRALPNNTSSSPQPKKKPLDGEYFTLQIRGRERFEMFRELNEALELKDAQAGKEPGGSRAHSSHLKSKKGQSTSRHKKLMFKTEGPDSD

As to `CCCCC(CC)C(=O)OC(C)C` (stereo not drawn), the compound was called inactive in [1], in [2], in experiment [3], in experiment [4], in experiment [5] and in experiment [6].
Consider `C[C@H](CCC(=O)NCC(=O)O)[C@H]1CC[C@H]2[C@@H]3[C@H](O)C[C@@H]4C[C@H](O)CC[C@]4(C)[C@H]3C[C@H](O)[C@]12C`, for which the compound was called inactive in experiment [1], in experiment [2], in experiment [3], in experiment [4] and in experiment [6].
Take `Cc1[nH]c(=O)c(C#N)cc1-c1ccncc1`: the outcome in experiment [1], in [2], in experiment [7], in experiment [3], in [4] and in experiment [5] was inactive. In experiment [6], the result was inactive.
With `CC(C)=CCCC(C)CCOC=O` (stereo not drawn), the compound was classed as inactive in experiment [1], in experiment [2], in [4] and in experiment [6]. Also, the results for the half-maximal activity concentration (AC50) in experiment [7] and in experiment [3] were 39.7 µM (active) and 69.8 µM (active), respectively.
As to `COc1ccccc1[N+](=O)[O-]`, the compound was called inactive in experiment [1], in experiment [2], in [7], in experiment [3], in experiment [4] and in experiment [6].
For the compound `CC1(C)C2=CCCC(C)(C)[C@]23CC[C@H]1C3`, the result in experiment [1], in experiment [2], in [7], in experiment [3], in experiment [8] and in experiment [4] was inactive. Further, in experiment [6], the result was inactive.
For `Cc1c(C2(c3cc(Br)c(O)c(Br)c3C)OS(=O)(=O)c3ccccc32)cc(Br)c(O)c1Br`, the compound was called inactive in [1], in [2], in [3], in [5] and in experiment [6]. The AC50 – broadly, the concentration at which the activity in the assay is half-maximal – in experiment [7] was 37.1 µM (active).
Consider `Nc1c(Cl)cc(Cl)cc1[N+](=O)[O-]`, for which the compound was called inactive in experiment [1], in experiment [2], in experiment [9], in [8], in [5] and in [6].
Consider `CC(=O)c1ccccn1`, for which the outcome in experiment [1], in [2], in experiment [3], in experiment [8], in [4] and in experiment [5] was inactive.
In the case of `COc1ccc(N=Nc2cc(C)c(N=Nc3ccc(S(=O)(=O)O)cc3)cc2OC)cc1`, the outcome in [1], in experiment [2], in experiment [7], in experiment [3], in experiment [8] and in experiment [4] was inactive. Moreover, the compound was classed as inactive in [5] and in [6].
As for `Cc1ccc(-c2ccccc2)cc1`, the result in experiment [1], in experiment [2], in experiment [7], in experiment [3], in [4] and in experiment [5] was inactive.
In the case of `CC=CC=CCOC(=O)C(C)C`, the compound was called inactive in experiment [1], in experiment [2], in [7], in experiment [3] and in [8].
For the compound `COC(C)(C)CC(C)=O`, the result in [1], in [2], in experiment [7], in [3] and in experiment [4] was inactive.
On to `Cc1ccc(C)o1`, for which the compound was classed as inactive in [1], in experiment [2], in [7], in experiment [4] and in experiment [6].
As to `CC(C)NCC(O)COc1ccc(CC(N)=O)cc1` (stereo not drawn), the outcome in experiment [1], in experiment [2], in experiment [9], in [4] and in experiment [5] was inactive.
As to `CCC(C)=O`, the compound was called inactive in experiment [1], in [2], in [7] and in experiment [8].
Turning to `IC(I)I`, the compound was called inactive in experiment [1], in [2], in experiment [7], in experiment [3], in experiment [8] and in experiment [4]. Besides, the outcome in [5] and in experiment [6] was inactive.
Take `CCCCCCCCCCCCCC(=O)OCC(O)CO` (stereo not drawn): the call in [1], in experiment [2], in experiment [9] and in experiment [4] was inactive.
Regarding `CCCCCC(C=O)=Cc1ccccc1`, the result in experiment [1], in experiment [2], in experiment [7], in experiment [3], in [4] and in experiment [6] was inactive.
For the compound `Cc1ccc(N)c(S(=O)(=O)O)c1`, the compound was classed as inactive in [1], in [2], in [7], in experiment [3], in [4] and in experiment [5]. The outcome in [6] was inactive.
Turning to `OCc1cccc(Oc2ccccc2)c1`, the call in experiment [1], in experiment [2], in [7], in experiment [3], in experiment [8] and in experiment [4] was inactive. The result in [5] and in experiment [6] was inactive.
Regarding `C1CCOC1`, the compound was classed as inactive in [1], in experiment [2], in experiment [7], in experiment [3] and in experiment [6].
As for `N[C@@H](Cc1cc(I)c(Oc2cc(I)c(O)c(I)c2)c(I)c1)C(=O)O`, the compound was called inactive in [1], in experiment [2], in experiment [7], in experiment [3], in experiment [8] and in [6]. The concentration at half-maximal activity (AC50) was 37 µM (active) in [8], 39.3 µM (active) in [4] and 39.8 µM (active) in experiment [6].
Take `Brc1ccc(Br)c(Br)c1`: the call in [1], in experiment [2], in [7], in experiment [3], in experiment [4] and in experiment [5] was inactive. Besides, in experiment [6], the outcome was inactive.
Regarding `O=C(O)c1ccc(O)cc1`, the compound was called inactive in experiment [1], in experiment [2], in experiment [7], in experiment [3], in experiment [8] and in [4]. The outcome in experiment [6] was inactive.
Consider `O=C(Nc1ccc2c(O)c(N=Nc3ccc(N=Nc4ccc(S(=O)(=O)O)cc4)cc3)c(S(=O)(=O)O)cc2c1)c1ccccc1`, for which the compound was classed as inactive in [1], in experiment [2], in [8] and in [6].
